The AC50 is the midpoint of the concentration-response curve, whichever way the signal moves.

Common to all, as to conditions: primary human HUVEC with PBMC; actives raise or lower the signal
Read-out in experiment [1]: Interleukin-1 alpha (IL1a), IL1A (gene 3552)
The experiment in a line: BSK_LPS_IL1a: BioMAP Diversity Plus: LPS Assay for Interleukin-1 alpha (IL1a) Biomarker Activity (AID 2283080). A digest of the protocol:
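ELISA read-out of IL-1 alpha from a human primary vascular co-culture (endothelium plus PBMC) under LPS, sampled 24 hours post-dosing. Activity was fitted in both directions relative to DMSO controls.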

Read-out in experiment [2]: Monocyte Chemoattractant Protein-1 (MCP1), CCL2 (gene 6347)
The experiment in a line: BSK_LPS_MCP1: BioMAP Diversity Plus: LPS Assay for Monocyte Chemoattractant Protein-1 (MCP1) Biomarker Activity (AID 2283081).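 On AC50: secreted MCP-1 protein quantified by ELISA in culture supernatant.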 In a few lines:
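Human endothelial–PBMC co-cultures were dosed with chemical, then LPS-driven MCP-1 levels were quantified by ELISA at 24 h. Activity in either direction was fitted versus DMSO negative control.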

The nature of experiment [3]: BSK_LPS_PGE2: BioMAP Diversity Plus: LPS Assay for Prostaglandin E2 (PGE2) Biomarker Activity (AID 2283082).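 On AC50: secreted prostaglandin E2 measured by ELISA in LPS-stimulated co-culture.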 A digest of the protocol:
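PGE2 release measured by ELISA in an LPS-activated co-culture of human umbilical vein endothelial cells and peripheral blood mononuclear cells, read at 24 h post-dosing. DMSO served as baseline for bidirectional curve fitting.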

Read-out in experiment [4]: Macrophage colony-stimulating factor (MCSF), CSF1 (gene 1435)
The experiment is described as follows: BSK_LPS_MCSF: BioMAP Diversity Plus: LPS Assay for Macrophage colony-stimulating factor (MCSF) Biomarker Activity (AID 2283083). A digest of the protocol:
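ELISA readout of M-CSF after 24 h compound exposure in a human endothelial/PBMC co-culture. Activity, in either direction, is fitted relative to DMSO vehicle.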

Read-out in experiment [5]: Tissue Factor, F3 (gene 2152)
The experiment is described as follows: BSK_LPS_TissueFactor: BioMAP Diversity Plus: LPS Assay for Tissue Factor Biomarker Activity (AID 2283084). A digest of the protocol: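 ELISA signal for cell-surface Tissue Factor (CD142) was read 24 h after compound dosing of an LPS-stimulated human endothelial–PBMC primary co-culture. Gain or loss of signal was scored relative to DMSO.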

Read-out in experiment [6]: Tumor necrosis factor (Homo sapiens) (UniProt P01375)
The experiment in a line: BSK_LPS_TNFa: BioMAP Diversity Plus: LPS Assay for Tumour Necrosis Factor alpha (TNFa) Biomarker Activity (AID 2283085).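 On AC50: TNFa protein level quantified by ELISA in the co-culture.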 In a few lines:
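TNFa was quantified by ELISA in LPS-activated co-cultures of human endothelial cells and PBMC, 24 h post-dosing. Both increases and decreases versus DMSO were fitted.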

Read-out in experiment [7]: Vascular cell adhesion molecule 1 (VCAM1), VCAM1 (gene 7412)
The experiment is described as follows: BSK_LPS_VCAM1: BioMAP Diversity Plus: LPS Assay for Vascular cell adhesion molecule 1 (VCAM1) Biomarker Activity (AID 2283086). In a few lines:
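VCAM-1 quantified by ELISA in an LPS-activated co-culture of human endothelial cells and peripheral blood mononuclear cells, read 24 h post-treatment. Fitted in both directions versus DMSO; parallel SRB staining flags overt cytotoxicity.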

Read-out in another experiment: CD38, CD38 (gene 952)
The experiment is described as follows: BSK_SAg_CD38: BioMAP Diversity Plus: SAg Assay for CD38 Biomarker Activity (AID 2283087). A digest of the protocol: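 CD38 quantified by ELISA (fluorescence) in a superantigen-activated endothelial cell–PBMC co-culture at 24 h post-dose. Activity fitted in both directions relative to DMSO; parallel SRB and Alamar Blue cytotoxicity read-outs.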

Read-out in another experiment: CD40, CD40 (gene 958)
The experiment is described as follows: BSK_SAg_CD40: BioMAP Diversity Plus: SAg Assay for CD40 Biomarker Activity (AID 2283088). A digest of the protocol:
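Compounds were dosed onto a human primary endothelial–PBMC co-culture, and after 24 h CD40 was quantified by ELISA using a fluorescence signal. Activity in either direction was fitted relative to DMSO.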

Read-out in the next experiment: CD69, CD69 (gene 969)
The experiment is described as follows: BSK_SAg_CD69: BioMAP Diversity Plus: SAg Assay for CD69 Biomarker Activity (AID 2283089).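 On AC50: cell surface CD69 protein quantified by ELISA with fluorescence detection.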 In a few lines: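 Endothelial/PBMC co-culture; chemical added; 24 h incubation; CD69 ELISA with fluorescence detection; bidirectional fit vs DMSO.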

The source made the active and inactive calls. How the source made its calls: active means hit-call score of the fitted dose curve at least 0.9, where 1 is the maximum; inactive means score below 0.9.

Tumor necrosis factor (Homo sapiens), sequence (P01375 whole entry, looked up): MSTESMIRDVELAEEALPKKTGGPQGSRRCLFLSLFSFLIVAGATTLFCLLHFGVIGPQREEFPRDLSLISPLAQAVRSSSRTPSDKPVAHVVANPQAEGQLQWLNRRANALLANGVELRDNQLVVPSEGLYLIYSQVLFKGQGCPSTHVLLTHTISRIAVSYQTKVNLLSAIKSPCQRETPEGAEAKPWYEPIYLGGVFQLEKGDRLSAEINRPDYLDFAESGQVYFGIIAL

As for `Oc1ccccc1-c1ccccc1`, the outcome was “inactive” in experiment [1]; “inactive” in [2]; “inactive” in experiment [4]; “inactive” in experiment [5]; “inactive” in [7]; “inactive” with CD38, CD38 (gene 952). Besides, the outcome is “inactive” in the experiment with CD40, CD40 (gene 958) and “inactive” with CD69, CD69 (gene 969). For the same molecule, the half-maximal activity concentration (AC50) is 4.65 µM (active) in experiment [3] and 14.8 µM (active) in experiment [6].

For `OC(c1ccc(Cl)cc1)(c1cncnc1)c1ccccc1Cl` (stereo unspecified), the outcome in [2], in [4], in experiment [5] and in experiment [7] was inactive. Further, the AC50 in [3] is 4.99 µM (active); in experiment [6], 10.9 µM (active); in the experiment with CD38, CD38 (gene 952), 20 µM (active); in the experiment with CD40, CD40 (gene 958) it was 13.8 µM (active); with CD69, CD69 (gene 969), 14.2 µM (active).

Turning to `CCNc1nc(Cl)nc(NC(C)C)n1`, the outcome was “inactive” in experiment [2]; “inactive” in experiment [3]; “inactive” in experiment [4]; “inactive” in [5]; “inactive” in experiment [7]; “inactive” with CD38, CD38 (gene 952). Besides, the outcome was “inactive” in the experiment with CD40, CD40 (gene 958) and “inactive” with CD69, CD69 (gene 969). Besides, the AC50 in experiment [6] was 6.09 µM (active).

Take `COP(=S)(OC)Oc1nc(Cl)c(Cl)cc1Cl`: the AC50 is 30.4 µM (active) in experiment [2]; 26.7 µM (active) in experiment [3]; 25.3 µM (active) in experiment [5]; 27.8 µM (active) in experiment [6]; 26.4 µM (active) in experiment [7]. In addition, the outcome is “inactive” in experiment [4]; “inactive” in the experiment with CD38, CD38 (gene 952); “inactive” with CD40, CD40 (gene 958); “inactive” with CD69, CD69 (gene 969).

Regarding `COC(=O)C=C(C)OP(=O)(OC)OC`, the outcome was “inactive” in experiment [2]; “inactive” in experiment [4]; “inactive” in experiment [5]; “inactive” in experiment [6]; “inactive” in experiment [7]; “inactive” with CD38, CD38 (gene 952). For the same molecule, the outcome with CD40, CD40 (gene 958) is “inactive”; with CD69, CD69 (gene 969), “inactive”. Also, the AC50 in experiment [3] was 0.37 µM (active).

`CN(C)C(=S)SSC(=S)N(C)C`: the AC50 was 27.1 µM (active) in experiment [2]; 4.51 µM (active) in experiment [3]; 14.8 µM (active) in experiment [4]; 14.5 µM (active) in experiment [5]; 13.8 µM (active) in experiment [6]; 24.6 µM (active) in [7]. Further, the AC50 with CD38, CD38 (gene 952) is 26.8 µM (active); in the experiment with CD40, CD40 (gene 958), 28 µM (active); with CD69, CD69 (gene 969), 28.3 µM (active).

Turning to `N#CC(CCc1ccc(Cl)cc1)(Cn1cncn1)c1ccccc1` (stereo unspecified), the outcome in [2] was “inactive”; in experiment [4] it was “inactive”; in experiment [5] it was “inactive”; in [6], “inactive”; in experiment [7], “inactive”; in the experiment with CD38, CD38 (gene 952) it was “inactive”. Further, the outcome with CD40, CD40 (gene 958) is “inactive”; in the experiment with CD69, CD69 (gene 969), “inactive”. Also, the AC50 in experiment [3] is 3.75 µM (active).

In the case of `COP(N)(=O)SC` (stereo unspecified), the outcome was “inactive” in experiment [2]; “inactive” in experiment [4]; “inactive” in experiment [5]; “inactive” in experiment [6]; “inactive” in [7]; “inactive” with CD38, CD38 (gene 952). In addition, the outcome in the experiment with CD40, CD40 (gene 958) was “inactive”; in the experiment with CD69, CD69 (gene 969) it was “inactive”. Moreover, in [3], the AC50 is 20 µM (active).

With `C=CC1(C)OC(=O)N(c2cc(Cl)cc(Cl)c2)C1=O` (stereo unspecified), the outcome in experiment [2], in [3], in [4], in experiment [5], in [6] and in experiment [7] was inactive. The outcome with CD38, CD38 (gene 952) is “inactive”; in the experiment with CD40, CD40 (gene 958), “inactive”; with CD69, CD69 (gene 969), “inactive”.

In the case of `CCOC(=O)C(Cl)Cc1cc(-n2nc(C)n(C(F)F)c2=O)c(F)cc1Cl` (stereo unspecified), the outcome in experiment [2], in experiment [3], in [4], in experiment [5], in experiment [6] and in experiment [7] was inactive. Moreover, the outcome was “inactive” with CD38, CD38 (gene 952); “inactive” with CD40, CD40 (gene 958); “inactive” with CD69, CD69 (gene 969).

Turning to `O=C(Nc1ccccc1)Nc1ccnc(Cl)c1`, the AC50 was 9.85 µM (active) in [2]; 6.08 µM (active) in experiment [3]; 31.1 µM (active) in experiment [6]; 20 µM (active) in the experiment with CD69, CD69 (gene 969). In addition, the outcome in experiment [4] was “inactive”; in experiment [5], “inactive”; in experiment [7], “inactive”; with CD38, CD38 (gene 952), “inactive”; with CD40, CD40 (gene 958), “inactive”.

Take `CC1COC(Cn2cncn2)(c2ccc(Oc3ccc(Cl)cc3)cc2Cl)O1` (stereo unspecified): the AC50 in experiment [2] was 31.7 µM (active); in [3] it was 0.172 µM (active); in [4] it was 27.6 µM (active); in [5], 30.2 µM (active); in experiment [6], 31.5 µM (active); in experiment [7], 29.7 µM (active). Moreover, the AC50 with CD38, CD38 (gene 952) is 19.4 µM (active); with CD40, CD40 (gene 958) it was 18.4 µM (active); with CD69, CD69 (gene 969), 18.8 µM (active).

On to `Fc1ccc(Oc2ccnc3cc(Cl)cc(Cl)c23)cc1`, for which the half-maximal activity concentration (AC50) in experiment [2] is 29.5 µM (active); in experiment [3], 8.77 µM (active); in experiment [4] it was 18.7 µM (active); in experiment [5], 32.3 µM (active); in experiment [6], 20 µM (active); in experiment [7], 23.2 µM (active). Also, the half-maximal activity concentration (AC50) is 25.1 µM (active) with CD38, CD38 (gene 952) and 14.9 µM (active) in the experiment with CD69, CD69 (gene 969).

`O=C(O)COc1nc(Cl)c(Cl)cc1Cl`: the outcome in [2] was “inactive”; in experiment [3], “inactive”; in experiment [4] it was “inactive”; in experiment [5] it was “inactive”; in experiment [7], “inactive”; in the experiment with CD38, CD38 (gene 952) it was “inactive”. For the same molecule, the outcome with CD40, CD40 (gene 958) was “inactive”; in the experiment with CD69, CD69 (gene 969), “inactive”. In [6], the AC50 is 27.8 µM (active).

The record behind these values is PubChem BioAssay (EPA / NIEHS).
